About 83,000 compounds went through this panel and 20% of them were active in at least one assay; those are over-represented in the sample as a whole.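 Cell lines were cultured in 96-well plates, exposed to a single compound concentration, and assessed for percent growth 48 hours later.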 Values without a mark were called inactive. The source made the active and inactive calls. The calls were made as follows: active = growth percent below 10; inactive = the rest.

The test concerns HOP-62 NSCLC. Nature of the test: NCI-60 one-dose screen, 48 h (100 = growth as untreated, 0 = no growth, -100 = all killed). To be noted: 10 µM unless noted.
On to `COc1cc2[nH]c(C(=O)c3cc(OC)c(OC)c(OC)c3)c(N)c2cc1C#CC1CC1`, for which the growth is 42.1%.
`COc1cc2c(cc1OC)C(=O)/C(=C/c1cc(-c3ccc4c(c3)OCO4)n[nH]1)C2`: the growth was -52.5% (active).
Next, `NS(=O)(=O)c1ccc(CCNC(=O)/C=C/c2ccc(Cl)cc2)cc1`: 97.5%; `C/C(=N/NC(N)=S)C(=O)O`: 107%.
Take `Cc1ccc(-c2ccc(Nc3ccccc3)nn2)cc1S(N)(=O)=O`: the growth was 107%.
Under `CCC(c1ccc(OC)cc1)C(CC)c1ccc(O)c(CN2CCCCC2)c1` (stereo not drawn) stands 95.5%; under `COc1cc(-c2cc(-c3nc4ccc(F)cc4[nH]3)[nH]n2)cc(OC)c1OC`, 8.23% (active); under `COc1cccc(NC(=O)c2sc3nc4c(cc3c2N)C(=O)CCC4)c1`, 27.8%.
Next, `NC1(N)C=CC2=C(C=C1)C1(N)C3=C(C=CC(N)(N)C=C3)N2C2(N)C3=C(C=CC(N)(N)C=C3)N1C1=C2C=CC(N)(N)C=C1`: 89.8%; `COc1ccc(-c2nc3ccccn3c2-c2nc3ccc(Cl)cc3[nH]2)cc1`: 114%.
Take `O=c1c(CNc2ccc(S(=O)(=O)Nc3nccs3)cc2)coc2ccccc12`: the growth is 98.7%.
Next, `CN1CCN(c2nc(-c3cccc4ccccc34)nc3sc4c(c23)CCCCCC4)CC1`: 75.4%.
Under `COc1ccc2nc(-c3cc(-c4cc(OC)c(OC)c(OC)c4)n[nH]3)[nH]c2c1` stands -1.25% (active); under `COc1cccc(-c2nn(-c3ccccc3)cc2-c2ccnc(NCCNS(=O)(=O)c3ccc(Cl)cc3)c2)c1`, 53.5%; under `O=S(=O)(NCCNc1cc(-c2cn(-c3ccccc3)nc2-c2cccc(O)c2)ccn1)c1ccc(C(F)(F)F)cc1`, -60% (active).
Take `Cc1cc(C)c(NC(=O)c2sc3nc4c(cc3c2N)CCCC4)c(C)c1`: the growth was 24.1%.
Take `C/C(=N\Nc1cc(C)c2ccccc2n1)c1ccccn1`: the growth is 15.1%.
Next, `C=C1C(=O)O[C@H]2[C@H]1CC/C(Cn1cc(-c3ccc(OC)cc3)nn1)=C\CC[C@@]1(C)O[C@@H]21`: 49.7%.
Under `COC(=O)[C@]12CC[C@@H](C)[C@H](C)[C@@H]1C1=CC[C@@H]3[C@@]4(C)C[C@@H](OC(C)=O)[C@H](OC(C)=O)[C@@](C)(COC(C)=O)[C@@H]4[C@H](O)C[C@@]3(C)[C@]1(C)CC2` stands 15.6%; under `COc1cccc(-c2nn(-c3ccccc3)cc2-c2ccnc(NCCCNS(=O)(=O)c3ccc(Cl)cc3)c2)c1`, 81.8%; under `O=c1c(CNc2ccc(S(=O)(=O)Nc3ncccn3)cc2)coc2ccccc12`, 93%.
Under `COc1ccc(-c2cc(/C=C/C(=O)c3ccc(OC)c(OC)c3)[nH]n2)cc1` stands 8.64% (active); under `C#Cc1cc2c(N)c(C(=O)c3cc(OC)c(OC)c(OC)c3)[nH]c2cc1OC`, 24.4%.
`O=S(=O)(NCCNc1cc(-c2cn(-c3ccccc3)nc2-c2cccc(O)c2)ccn1)c1ccc(F)cc1`: the growth is 48%.
Regarding `c1ccc2[nH]c(-c3cc(-c4ccc5c(c4)OCO5)n[nH]3)nc2c1`, the growth is 62.6%.
With `COc1cccc(-c2nn(-c3ccccc3)cc2-c2ccnc(NCCCNS(=O)(=O)c3cccc(F)c3)c2)c1`, the growth was 54.1%.
Next, `COc1cc(-c2cc(-c3nc4cc(Cl)c(Cl)cc4[nH]3)[nH]n2)cc(OC)c1OC`: 80.6%; `Oc1cc(/C=C/c2nc(N3CCOCC3)c3cc(Cl)c(Cl)cc3n2)cc(O)c1O`: 97.2%.
For `Cc1cc(Nc2ccc(F)cc2)nc(N2CCN(c3ccnc4cc(Cl)ccc34)CC2)n1`, the growth was 59.8%.
With `COc1ccc(/C=C/C(=O)NCC(C)O)cc1` (stereo not drawn), the growth was 89.1%.
With `COc1ccc(-c2cc(/C=C/C(=O)c3ccc(N)cc3)[nH]n2)cc1`, the growth was 15.4%.
Next, `CSc1ccc(N(C)c2nc(C)nc3c2CCC3)cc1`: 2.72% (active).
Under `OCCNc1nc(Nc2ccc(Cl)c(Cl)c2)nc2ccccc12` stands 49.1%; under `COc1cc(-c2cc(-c3nc4ccccc4[nH]3)[nH]n2)cc(OC)c1OC`, 39.7%.
As to `O=C1CCN2C(=O)Nc3ccccc3C2C1` (stereo not drawn), the growth was 109%.
Next, `Cc1[c-]onc1C.Cc1[c-]onc1C.[Ag].[Ag].[NH-]S(=O)(=O)c1ccc(N=Nc2cc(N=Nc3ccc(S([NH-])(=O)=O)cc3)c3c(NC(=O)C(Cl)Cl)cccc3c2OC(=O)C(Cl)Cl)cc1`: 84.7%; `Clc1ccc(Cn2cc(-c3nc4ccc(Br)nc4n3Cc3ccc(Cl)cc3)c3cccnc32)cc1`: 82.7%; `COC(=O)[C@]12CC[C@@H](C)[C@H](C)[C@@H]1C1=CC[C@@H]3[C@@]4(C)C[C@@H](OC(C)=O)[C@H](O)[C@@](C)(COC(C)=O)[C@@H]4[C@H](O)C[C@@]3(C)[C@]1(C)CC2`: -84% (active).

For the origin of these results see PubChem BioAssay (NCI).
